Among the data in PubChem BioAssay AID2018 (Sanford-Burnham Center for Chemical Genomics, 2009) are inhibition values, retold here.

Structures are written as SMILES. About 600 (50%) of roughly 1,200 compounds were called active. Rule as the data show it: active = inhibition above about 42%; inactive = the rest. The set was probably picked from earlier hits. The list shows a part of the results. Measured potencies and affinities stand elsewhere.

The target in the experiment is SUMO-conjugating enzyme UBC9 (Homo sapiens) (UniProt P63279). In words: SUMOylation inhibitor hit validation, confirmation, SUMOylation inhibitor project, biochemical, AlphaScreen (AID 2018). The following applies: AlphaScreen in vitro SUMOylation assay; at 35 µM; stronger effect = higher value. On the technique in general: In Alpha technology, singlet oxygen from a donor bead excites a nearby acceptor bead.
SUMO-conjugating enzyme UBC9 (Homo sapiens), sequence (P63279 whole entry, looked up): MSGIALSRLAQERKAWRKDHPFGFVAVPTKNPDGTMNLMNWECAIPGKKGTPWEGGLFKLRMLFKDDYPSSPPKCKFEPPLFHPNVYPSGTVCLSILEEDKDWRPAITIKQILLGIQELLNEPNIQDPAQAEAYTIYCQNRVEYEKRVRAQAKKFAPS
Consider `COc1ccc2c(c1)CC/C(=C\Nc1ccc3c(c1)OCO3)C2=O`, for which the inhibition (usually the drop in the measured response relative to a control, in per cent) is 97.5% (active).

In the case of `Cc1ccc(-c2nn(-c3ccccc3)cc2/C=C2\SC(=S)N(CCCCCC(=O)O)C2=O)o1`, the inhibition was 74.8% (active).

Consider `Cc1ccc(S(=O)(=O)c2c(N)n(/N=C/c3ccco3)c3nc4ccccc4nc23)cc1C`, for which the inhibition was 26.1% (inactive).

On to `Nc1ccc(N2CCN(CCCCN3C(=O)C4CCCN4C3=O)CC2)cc1` (stereo not drawn), for which the inhibition is 29.6% (inactive).

`O=[N+]([O-])c1ccc(C2Nc3cccc4cccc(c34)N2)cc1`: the inhibition is 49.3% (active).

As for `Oc1ccc(/C=N/Nc2cc(N3CCCC3)nc(N3CCCC3)n2)cc1`, the inhibition is 82.3% (active).

On to `Cc1c(C)c2cc(Cl)c(O)c(CN3CCN(C)CC3)c2oc1=O`, for which the inhibition was -1% (inactive).

In the case of `N#Cc1c(N(CCO)CCO)nc(N)c2c(N)nc3c(c12)CC(=O)N3CC1CCCO1` (stereo not drawn), the inhibition was 26% (inactive).

Consider `CN(C)c1cccc2cccc(N(C)C)c12`, for which the inhibition is 3.1% (inactive).

On to `COc1ccc(NC(=O)N2c3ccc(OC)cc3C(C)=CC2(C)C)cc1`, for which the inhibition was 28.1% (inactive).

Take `CCN(C(=S)Nc1cc(S(=O)(=O)N2CCOCC2)ccc1Cl)c1cccc2ccccc12`: the inhibition was 11.1% (inactive).

Consider `O=C(NN1C(=O)CSC1=S)C(=O)NN1C(=O)CSC1=S`, for which the inhibition was 102% (active).

As for `CCN(CC)CCNS(=O)(=O)c1ccc2c3c(cccc13)C(=O)N2`, the inhibition is -8.8% (inactive).

Turning to `O=[N+]([O-])c1cc2c(cc1/C=N/n1c(-c3ccccn3)n[nH]c1=S)OCO2`, the inhibition was 82.5% (active).

In the case of `O=C(O)CCCN1C(=O)/C(=C/C=C/c2ccco2)SC1=S`, the inhibition was 100% (active).

Regarding `CCN(Cc1cc(=O)n2ccsc2n1)c1cccc2ccccc12`, the inhibition was 25.6% (inactive).

For `O=c1cc(-c2ccc(F)cc2)[nH][nH]1`, the inhibition is 24.9% (inactive).

Consider `CCOc1ccc(/C=N/NC(=O)c2cc(-c3ccco3)nc3ccccc23)cc1`, for which the inhibition is -1.6% (inactive).

In the case of `CNCc1ccccc1Sc1ccc(O)c(O)c1`, the inhibition was -26.2% (inactive).

Turning to `Cc1[nH]n(-c2ccccc2)c(=O)c1C(c1cccc([N+](=O)[O-])c1)c1c(C)[nH]n(-c2ccccc2)c1=O`, the inhibition was 79.1% (active).

Regarding `CCOC(=O)N1CCN(C(=O)c2cccn3c(=O)c4cc(Cl)ccc4nc23)CC1`, the inhibition is 11% (inactive).

As to `Cc1cc(=O)[nH]c(-n2[nH]c(C)cc2=O)n1`, the inhibition is 78.7% (active).

For `CC1=CC2(O)OCCN(CCO)C2=CC1=O` (stereo not drawn), the inhibition was 8.3% (inactive).

On to `O=C1N/C(=N/N=C/c2ccccc2O)SC1Cc1ccc(F)cc1` (stereo not drawn), for which the inhibition is 7.4% (inactive).

`CCOc1ccc(NC(=S)Nc2ccc3nsnc3c2)cc1`: the inhibition is 101% (active).

Turning to `COC(=O)C1C(O)=C(C(C)=Nc2cccc3ccccc23)C(=O)CC1(C)C` (stereo not drawn), the inhibition is -0.8% (inactive).

For the compound `COc1cccc(-c2[nH]nc3c2C(c2ccsc2)C(C#N)=C(N)O3)c1` (stereo not drawn), the inhibition was 24.1% (inactive).

With `O=C(COc1ccc2oc(-c3ccco3)cc(=O)c2c1)N1CCCCC1`, the inhibition was -2.7% (inactive).

Consider `N#Cc1c2ccc(OCC(N)=O)cc2n2ccccc12`, for which the inhibition is 56.5% (active).

In the case of `CCOc1ccccc1Oc1c(C)oc2c(CN3CCN(C)CC3)c(O)ccc2c1=O`, the inhibition was -5.4% (inactive).

As to `N#CC(c1nc2ccccc2nc1N1CCCC1)S(=O)(=O)c1ccccc1` (stereo not drawn), the inhibition was 66.7% (active).

For the compound `CN(c1ccccc1)c1cc(=O)[nH]c(=O)[nH]1`, the inhibition was 11.4% (inactive).

Consider `CCN(c1ccccc1)S(=O)(=O)c1ccc(Cl)c(NC(=O)COC(=O)c2cc(O)c3ccccc3c2O)c1`, for which the inhibition is 73% (active).

Take `N#Cc1c(N(CCO)CCO)nc(N)c2c(N)nc3c(c12)CC(=O)N3Cc1cccs1`: the inhibition was 52.9% (active).

With `CCc1nc2sc(C(C)=O)c(N)c2c2c1CCCC2`, the inhibition was -13% (inactive).

As to `Cc1n[nH]c(=S)n(NC(=O)/C=C/C(=O)Nn2c(=S)[nH]nc(C)c2=O)c1=O`, the inhibition was 101% (active).

Take `CCCCN1Cc2c(nc3cc(-c4ccco4)[nH]n3c2=O)C1=O`: the inhibition was 4.3% (inactive).

As for `Cc1ccc(-c2nc3cc(N)ccc3o2)cc1`, the inhibition was 11.5% (inactive).

On to `O=c1c2ccccc2oc2cc(NCCCN3CCOCC3)ccc12`, for which the inhibition is -1.4% (inactive).

For `CCc1ccccc1NC(=O)Nc1cccn(Cc2ccccc2F)c1=O`, the inhibition was 2.6% (inactive).

Turning to `O=c1oc2cc(O)ccc2cc1-c1ccc(F)cc1`, the inhibition was 15.5% (inactive).

As to `COc1cccc(NC(=S)Nc2cccc3ccccc23)c1`, the inhibition is 30.7% (inactive).

Consider `N#Cc1cc2ccc(N3CCOCC3)cc2cc1C#N`, for which the inhibition is -11.7% (inactive).

Turning to `Cc1ccc(NC(=O)CCC(=O)OCC(=O)c2ccc(-c3ccccc3)cc2)cc1`, the inhibition was 22.2% (inactive).

Take `O=[N+]([O-])c1cc(C=Nc2cccc3c(O)cccc23)ccc1Cl`: the inhibition is 33.8% (inactive).

For the compound `CC(=O)Oc1ccc2c(C)c(CC(C)O)c(=O)oc2c1` (stereo not drawn), the inhibition is -6.6% (inactive).

Turning to `CSc1nnc(SCc2nc3sc(C(=O)O)c(C)c3c(=O)[nH]2)s1`, the inhibition is 89.8% (active).

For the compound `Cc1cc(=O)[nH]c(SCC(=O)c2ccc(O)c(O)c2)n1`, the inhibition is 55.2% (active).

As to `Cc1nc2ccc(-c3nc4cc(N)ccc4o3)cc2[nH]1`, the inhibition is -11.6% (inactive).

Take `COc1ccc(S(=O)(=O)Nc2ccc(O)c3ccccc23)cc1`: the inhibition was 48.3% (active).

With `C/C(=N\NC(=O)c1cc(O)ccc1O)c1cccc(NC(=O)c2ccc(Cl)cc2)c1`, the inhibition was 94.8% (active).

Turning to `Cc1cc2oc(C(=O)Nc3ccc(S(=O)(=O)Nc4nccs4)cc3)cc(=O)c2cc1Cl`, the inhibition was 75% (active).

For `Cc1cccc(C(=O)NC2C(=O)NNC2c2ccc(Cl)cc2)c1` (stereo not drawn), the inhibition is 69.8% (active).

Take `O=C1C=C(NCc2ccccc2)c2ccccc2C1=O`: the inhibition is 102% (active).

Turning to `O=C(Nc1ccccc1)c1ccccc1CCc1ccccc1`, the inhibition is -9.6% (inactive).

As for `O=C(Nc1ccccc1-c1nc2ccccc2s1)c1cccnc1Cl`, the inhibition was 18.7% (inactive).

As to `Cc1ccc(C)c(S(=O)(=O)C(C#N)c2nc3ccccc3nc2N2CCOCC2)c1` (stereo not drawn), the inhibition is 9.2% (inactive).

On to `Cc1c(N2C(=O)c3ccc4c5c(ccc(c35)C2=O)CC4)c(=O)n(-c2ccccc2)n1C`, for which the inhibition was 93.9% (active).

Take `Cc1ccc(N2CCN(Cc3ccccc3)CC2=O)c(C)c1`: the inhibition is 18.7% (inactive).

For `O=C1C=C(O)c2c(O)cccc2C1=O`, the inhibition is 43.1% (active).

Consider `CCOc1cccc(CNc2ccc(O)cc2)c1OCc1ccc(Cl)cc1Cl`, for which the inhibition is 81% (active).

Turning to `CCOc1ccc(N2C(=O)c3ccc(C(=O)OCC(=O)N(CC)C4CCS(=O)(=O)C4)cc3C2=O)cc1` (stereo not drawn), the inhibition is 42.4% (active).

Turning to `Nc1c(Cl)cc(NC(=O)c2ccccc2C(=O)O)cc1Br`, the inhibition was 8% (inactive).

In the case of `O=C(O)c1cccc([N+](=O)[O-])c1C(=O)Nc1cccc2ccccc12`, the inhibition was -1.9% (inactive).

For the compound `CC1CCN(C2=C(NS(=O)(=O)c3ccc(Br)cc3)C(=O)c3ccccc3C2=O)CC1`, the inhibition is 94% (active).

With `COCCCn1c(C(=O)N2CC(C)OC(C)C2)cc2c(=O)n3ccccc3nc21` (stereo not drawn), the inhibition was -18.6% (inactive).

On to `CCCCNC(=O)Oc1c(Br)cc2sc(=O)oc2c1Br`, for which the inhibition was 88.3% (active).

In the case of `CC(=O)c1ccc2cccc3c2c1N=CN3C`, the inhibition was 13.7% (inactive).

`CCOC(=O)C1CCN(C2=C(NS(=O)(=O)c3ccc(Br)cc3)C(=O)c3ccccc3C2=O)CC1`: the inhibition is 91.9% (active).

In the case of `O=[N+]([O-])c1ccc(O)c(C=Nc2cccc3ncccc23)c1`, the inhibition is 19.8% (inactive).

Consider `CCC(=O)c1ccccc1OCCSc1nc(C)cc(=O)[nH]1`, for which the inhibition is 10.6% (inactive).

Turning to `COc1cc(/C=C2/C(=O)N(c3ccc([N+](=O)[O-])cc3)N=C2N2CCOCC2)ccc1O`, the inhibition is 68.6% (active).

In the case of `C=CCN1C(=O)N(CC=C)c2cccc3cccc1c23`, the inhibition was -10.4% (inactive).

Consider `CN(C)c1ccc(/C=N/Nc2cc(N3CCOCC3)nc(N3CCOCC3)n2)cc1`, for which the inhibition was 39.5% (inactive).

For `S=c1[nH]nc(-c2ccncc2)n1/N=C/c1ccccc1Cl`, the inhibition is 20.2% (inactive).

Regarding `CC(=O)Nc1ccc2nc3ccccc3nc2c1`, the inhibition is 15.1% (inactive).

Regarding `NS(=O)(=O)c1ccc(-c2ccc(/C=C3\NC(=S)NC3=O)o2)cc1`, the inhibition is 70.9% (active).

As to `C/C(CCc1ccco1)=N\NC(=O)CNc1cccc2ccccc12`, the inhibition is 6.1% (inactive).

As for `Cc1ccc(-n2c(SCC(=O)Nc3ccc4c5c(cccc35)CC4)nc(O)cc2=O)cc1`, the inhibition is 30.4% (inactive).

Regarding `Fc1cccc(-n2c(-c3cccs3)nc3nc4ccccc4nc32)c1`, the inhibition was 8.7% (inactive).

As to `Cc1ccc(N=C2NC(=O)/C(=C\c3ccco3)S2)cc1`, the inhibition is 44.4% (active).

As for `NC(N)=N/N=C/c1cc([N+](=O)[O-])ccc1O`, the inhibition is -9.1% (inactive).

Consider `Cc1ccc(NC(=O)CSc2nnc(-c3ccco3)c(-c3ccco3)n2)cc1`, for which the inhibition was 97.9% (active).

`C=CCN1C(=O)N(/C=C/C)c2cccc3cccc1c23`: the inhibition was -14.9% (inactive).

Regarding `S=C(Nc1ccc2nc(-c3ccccn3)c(-c3ccccn3)nc2c1)N1CCOCC1`, the inhibition is 3.8% (inactive).

In the case of `COc1c(C)oc2cc(O)ccc2c1=O`, the inhibition was 3.3% (inactive).

Take `CCCCn1c(=O)[nH]c2nc3cc(N)ccc3nc2c1=O`: the inhibition was 9.9% (inactive).

As to `COc1cc(/C=C2\C(=O)N(CCC#N)N=C2C)ccc1OCC(=O)Nc1ccccc1`, the inhibition is 12.4% (inactive).

For the compound `CCC(=O)N1CCc2cc(S(=O)(=O)NC(C(=O)NCc3ccc(C)cc3)C(C)C)ccc21` (stereo not drawn), the inhibition is 37.4% (inactive).

Regarding `CCc1ccc(OCC(=O)N/N=C2\CC(=O)c3ccccc32)cc1`, the inhibition is 100% (active).

In the case of `Cc1onc(-c2ccccc2Cl)c1C(=O)NCc1ccco1`, the inhibition was 32.5% (inactive).

On to `CCOc1cc(/C=C2/C(=O)N(c3ccccc3)N=C2C)ccc1OC(=O)c1ccco1`, for which the inhibition is 73.7% (active).

Consider `O=C1Nc2ccc(C(F)(F)F)cc2N2CCCC12` (stereo not drawn), for which the inhibition was 46.5% (active).

Take `Cc1ccc(NC(=O)C2CCN(C(=O)c3ccco3)CC2)cc1`: the inhibition is 0.4% (inactive).

As to `Cc1ccc(-n2nc3ccc(N)cc3n2)c(C)c1`, the inhibition is 39.7% (inactive).

On to `CCn1c(NC(=O)c2ccccc2)nc2ccccc21`, for which the inhibition was 73% (active).

With `O=C(NCc1ccco1)Nc1ccc2snnc2c1`, the inhibition is 11% (inactive).

`Cc1sc2nc3ccc(NCc4ccco4)nn3c(=O)c2c1C`: the inhibition was 0.9% (inactive).
